# Activity calls are given as the source filed them.
# Columns and labels:
# [1] = test system: Human papillomavirus type 1a protein E7 (residues 44-93); test: HPV1a E7 fragment binders on microarrays, primary screen, biochemical, small-molecule microarray, residues 44-93, 635 nm fluorescence (AID 1108); conditions: small-molecule microarray binding, fluorescence 635 nm; higher = more signal;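 further: E7 fragment applied at 1 µg/mL in TBST for 1 h at 4 C; score combines spot fluorescence with its signal to noise ratio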
# [2] = modulators of HCV replicon luciferase signal, primary screen, HCV replication inhibitor project, Huh7 cells, luciferase reporter (AID 1109); conditions: 48 h, higher = more signal;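 further: huh7 hepatoma cells harbouring a luciferase neomycin HCV replicon reporter; luciferase luminescence as measure of HCV replicon replication; test concentration not given here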
# [3] = molecular target: Left-right determination factor 2 (Homo sapiens) (UniProt O00292); test: LEFTY2 binders on small-molecule microarrays, primary screen, biochemical, small-molecule microarray, 635 nm fluorescence scan (AID 1110); conditions: LEFTY2 binding, higher = more signal
# Chain of Left-right determination factor 2 (Homo sapiens) (O00292 whole entry, looked up): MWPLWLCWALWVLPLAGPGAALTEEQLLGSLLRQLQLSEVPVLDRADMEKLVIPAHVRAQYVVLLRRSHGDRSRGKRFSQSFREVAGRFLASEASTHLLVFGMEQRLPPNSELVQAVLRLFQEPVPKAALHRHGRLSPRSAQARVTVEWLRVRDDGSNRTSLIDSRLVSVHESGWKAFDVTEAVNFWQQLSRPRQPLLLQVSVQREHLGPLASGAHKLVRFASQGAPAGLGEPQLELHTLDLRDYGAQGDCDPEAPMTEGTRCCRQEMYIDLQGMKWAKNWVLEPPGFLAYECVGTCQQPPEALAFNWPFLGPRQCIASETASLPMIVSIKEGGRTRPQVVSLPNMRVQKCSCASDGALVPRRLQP
# [4] = molecular target: Calmodulin-1 (Homo sapiens) (UniProt P0DP23); test: CALM1 binders on microarrays, EGTA buffer, profiling panel, biochemical, small-molecule microarray, Cy5-labelled CALM1 (AID 1111); conditions: Cy5-CALM1 binding fluorescence, higher = more signal;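 further: labelled calmodulin applied in Tris saline Tween buffer holding calcium plus EGTA and DTT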
# [5] = molecular target: Calmodulin-1 (Homo sapiens) (UniProt P0DP23); test: calcium-bound CALM1 binders on microarrays, profiling panel, artefact control for SMM control-protein annotation, biochemical, small-molecule microarray, Cy5-labelled CALM1, plus calcium (AID 1112); conditions: Cy5-CALM1 binding fluorescence, higher = more signal;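 further: score merges spot fluorescence with signal to noise from triplicate slides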
# [6] = small-molecule microarray binders of probe aWnt5a, primary screen, biochemical, biotinylated probe, 635/667 nm fluorescence (AID 1113); conditions: higher = more signal;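 further: score merges 667 nm fluorescence intensity with signal-to-noise per printed feature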
# [7] = small-molecule microarray binders of probe aShh, primary screen, biochemical, biotinylated probe, 635/667 nm fluorescence (AID 1114); conditions: higher = more signal;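 further: probe is biotin-labelled aShh protein from a stem cell growth factor screen; measures binding of labelled protein to compounds printed on the slide; score merges feature fluorescence at 667 nm with signal-to-noise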
# [8] = small-molecule microarray binders of probe aNog, primary screen, biochemical, biotinylated probe, 635/667 nm fluorescence (AID 1115); conditions: higher = more signal;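 further: probe is biotinylated aNog protein used at 0.15 µg/mL for 1 h at 4 C; z-score combines 667 nm fluorescence of each spot with its signal to noise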
# [9] = molecular target: Torsin-1A-interacting protein 1 (Homo sapiens) (UniProt Q5JTV8); test: LAP1 binders from COS7 cell lysate, primary screen, small-molecule microarray, 635/667 nm fluorescence (AID 1116); conditions: COS7-hLAP1 lysate binding, 635 nm fluorescence, higher = more signal
# Chain of Torsin-1A-interacting protein 1 (Homo sapiens) (Q5JTV8 whole entry, looked up): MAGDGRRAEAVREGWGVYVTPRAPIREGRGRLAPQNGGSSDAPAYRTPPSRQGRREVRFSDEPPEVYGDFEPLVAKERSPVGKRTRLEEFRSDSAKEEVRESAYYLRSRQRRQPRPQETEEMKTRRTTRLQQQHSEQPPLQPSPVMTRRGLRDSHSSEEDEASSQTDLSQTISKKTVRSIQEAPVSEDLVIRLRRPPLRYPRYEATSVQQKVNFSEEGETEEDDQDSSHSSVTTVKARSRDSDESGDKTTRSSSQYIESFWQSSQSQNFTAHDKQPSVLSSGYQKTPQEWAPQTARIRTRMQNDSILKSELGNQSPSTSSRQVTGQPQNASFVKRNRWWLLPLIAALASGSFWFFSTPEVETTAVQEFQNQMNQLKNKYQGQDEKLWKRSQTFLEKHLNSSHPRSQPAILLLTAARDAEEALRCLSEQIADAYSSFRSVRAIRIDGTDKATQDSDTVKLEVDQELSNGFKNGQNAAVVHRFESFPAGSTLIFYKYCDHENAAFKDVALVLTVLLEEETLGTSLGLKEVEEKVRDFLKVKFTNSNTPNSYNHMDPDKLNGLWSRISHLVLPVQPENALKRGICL
# [10] = molecular target: Alpha-bungarotoxin (Bungarus multicinctus) (UniProt P60615); test: alpha-bungarotoxin binders on microarray, profiling panel, artefact control for SMM control protein annotation, biochemical, small-molecule microarray, Alexa647 label, 635/667 nm fluorescence (AID 1117); conditions: alpha-BTX-A647 binding fluorescence, higher = more signal
# Chain of Alpha-bungarotoxin (Bungarus multicinctus) (P60615 whole entry, looked up): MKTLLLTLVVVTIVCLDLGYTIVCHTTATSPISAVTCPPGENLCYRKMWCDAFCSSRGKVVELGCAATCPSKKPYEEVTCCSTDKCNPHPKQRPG
# Albumin (Bos taurus) = Albumin (Bos taurus) (UniProt P02769); test: bovine serum albumin binders on microarray, profiling panel, artefact control for SMM control protein annotation, biochemical, small-molecule microarray, Alexa647 label, 635/667 nm fluorescence (AID 1118); conditions: BSA-A647 binding, fluorescence 635 nm, higher = more signal;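 further: score merges 667 nm emission intensity and signal-to-noise per printed compound spot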
# Chain of Albumin (Bos taurus) (P02769 whole entry, looked up): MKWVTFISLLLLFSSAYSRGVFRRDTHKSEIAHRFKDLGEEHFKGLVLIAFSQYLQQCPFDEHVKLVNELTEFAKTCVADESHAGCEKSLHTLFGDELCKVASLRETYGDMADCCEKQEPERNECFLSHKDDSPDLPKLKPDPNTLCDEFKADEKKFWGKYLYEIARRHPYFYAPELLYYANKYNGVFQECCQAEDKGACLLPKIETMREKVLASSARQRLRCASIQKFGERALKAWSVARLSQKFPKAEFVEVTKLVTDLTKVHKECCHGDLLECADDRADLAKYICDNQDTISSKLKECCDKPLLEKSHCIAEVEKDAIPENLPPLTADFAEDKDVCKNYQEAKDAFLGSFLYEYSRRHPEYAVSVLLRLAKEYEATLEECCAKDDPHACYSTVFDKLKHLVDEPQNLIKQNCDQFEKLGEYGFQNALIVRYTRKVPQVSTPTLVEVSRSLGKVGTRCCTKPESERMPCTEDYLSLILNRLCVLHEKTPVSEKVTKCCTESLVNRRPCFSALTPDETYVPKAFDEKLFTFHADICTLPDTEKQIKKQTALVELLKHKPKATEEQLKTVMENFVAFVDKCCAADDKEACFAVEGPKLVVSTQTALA
# [11] = small-molecule microarray binders of probe aXIP, primary screen, biochemical, NeuroSMM set, 635/667 nm fluorescence (AID 1119); conditions: higher = more signal, called active from +8 up or from −8 down;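 further: probe is the protein aXip251-270 applied at 1 µg/mL to compound-printed slides; binding of probe to printed compounds measured as 667 nm fluorescence plus signal to noise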
# [12] = small-molecule binders of probe aNOTCH3, primary screen, biochemical, small-molecule microarray, 635/667 nm fluorescence (AID 1120); conditions: higher = more signal;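 further: probe is a biotin-tagged antibody raised against NOTCH3 rather than NOTCH3 protein; score merges spot fluorescence near 667 nm with spot signal to noise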
# [13] = small-molecule binders of probe aNOTCH2, primary screen, biochemical, small-molecule microarray, 635/667 nm fluorescence (AID 1121); conditions: higher = more signal;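 further: score merges feature fluorescence read at 667 nm with its signal to noise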
# [14] = molecular target: Carbonic anhydrase 2 (Homo sapiens) (UniProt P00918); test: CAII small-molecule binders, profiling panel, biochemical, small-molecule microarray, Alexa647-labelled CAII (AID 1122); conditions: CAII-A647 binding fluorescence, higher = more signal
# [15] = COS7 lysate on small-molecule microarray, probe aHis, 635 nm (AID 1123); conditions: COS7 cell lysate, fluorescence, higher = more signal;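 further: z-score combines 667nm fluorescence intensity with signal-to-noise per printed compound spot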
# [16] = compound binding in COS7 lysate, probe aLAP1, primary screen, cell lysate, small-molecule microarray (AID 1124); conditions: probe aLAP1, fluorescence, higher = more signal;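 further: lysate comes from COS7 cells expressing LAP1 and is applied at 0.3 µg/mL; score merges spot fluorescence near 667 nm with signal-to-noise over triplicate slides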
# Sam68 (KHDRBS1) = test: Sam68 small-molecule binders, primary screen, biochemical, small-molecule microarray, 635 nm fluorescence (AID 1125); conditions: small-molecule microarray binding, higher = more signal;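 further: score merges 667 nm channel intensity with signal to noise over triplicate slides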
# [17] = test system: Chordin-like protein 2 (CHRDL2); test: CHRDL2 small-molecule binders, primary screen, biochemical, small-molecule microarray, 635 nm fluorescence (AID 1126); conditions: small-molecule microarray binding, fluorescence 635 nm; higher = more signal;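 further: printed compound slides probed with Chrdl2 protein at 4 µg/mL for 1 h at 4 C; score merges 667 nm emission intensity with signal to noise over three replicate slides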
# [18] = molecular target: Concanavalin-A (Canavalia ensiformis) (UniProt P02866); test: ConA small-molecule binders, primary screen, artefact control for SMM control protein annotation, biochemical, small-molecule microarray, Alexa647 label, 635 nm (AID 1127); conditions: ConA-A647 binding fluorescence, higher = more signal;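 further: z combines 667 nm emission intensity with signal-to-noise across three replicate slides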
# Chain of Concanavalin-A (Canavalia ensiformis) (P02866 whole entry, looked up): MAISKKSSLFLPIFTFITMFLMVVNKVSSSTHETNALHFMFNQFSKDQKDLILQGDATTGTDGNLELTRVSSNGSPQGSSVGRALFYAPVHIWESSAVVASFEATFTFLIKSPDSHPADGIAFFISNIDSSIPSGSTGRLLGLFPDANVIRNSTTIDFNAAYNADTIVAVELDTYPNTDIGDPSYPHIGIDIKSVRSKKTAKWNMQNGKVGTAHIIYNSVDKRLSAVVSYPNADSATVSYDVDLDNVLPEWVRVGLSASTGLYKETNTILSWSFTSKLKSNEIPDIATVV
SMILES,composite z-score [1],z-score [2],composite z-score [3],composite z-score [4],composite z-score [5],composite z-score [6],composite z-score [7],composite z-score [8],composite z-score [9],composite z-score [10],composite z-score (Albumin (Bos taurus)),composite Z-score [11],composite z-score [12],composite z-score [13],composite z-score [14],composite z-score [15],composite z-score [16],composite z-score (Sam68 (KHDRBS1)),composite z-score [17],composite z-score [18]
COCCOC(=O)N1C(=O)[C@@]2(c3cc(C#CC4=CCCCC4)ccc31)[C@H](c1ccccc1OCCO)N1[C@H](c3ccccc3)[C@H](c3ccccc3)OC(=O)[C@H]1[C@@H]2C(=O)N1CCc2cc(OC)c(OC)cc2C1,1.33,-1.81,0.336,-0.141,-0.383,-0.121,-0.176,-0.008,0.336,0.761,-0.157,0.0781 (inactive),-0.406,-0.255,0.426,0.641,0.379,1.3,0.774,0.856
COC(=O)[C@@]1(Cc2ccccc2)[C@H]2c3cc(C(=O)N4CCCC4)n(C[C@H](O)CO)c3C[C@H]2CN1C(=O)c1ccccc1,0.391,-0.925,-0.43,2.06,0.142,-0.124,-0.316,-0.107,2.96,-0.187,0.659,-0.164 (inactive),0.152,0.0837,0.907,1.79,0.288,0.18,-1.34,-0.311
C=C[C@H](COC(C)=O)NS(=O)(=O)c1ccc(Br)cc1,-0.292,0.55,0.0605,-0.173,-0.766,-0.0721,0.0121,-0.219,0.168,0.0669,0.0793,0.131 (inactive),-0.217,-0.106,-0.111,-0.0413,-0.0354,-0.603,1.14,0.43
CCCCC(=C=CC[C@@H](O)c1ccc(OCCO)cc1)C[C@@H](O)COCc1ccccc1,-0.548,-1.45,0.141,-0.686,-0.244,0.0044,0.0796,-0.213,1.89,-0.324,-0.28,-0.114 (inactive),-0.182,-0.145,0.868,0.173,-0.268,0.61,0.0396,-0.382
O=C(N1CCCCC1)[C@@]1(Cc2ccccc2)COC(c2ccc(OCCCO)cc2)=N1,0.242,-1.98,-0.462,2.02,1.23,0.113,0.253,0.293,0.996,1.83,0.874,0.986 (inactive),0.501,0.313,0.714,2.44,0.409,1.33,-0.729,0.892

# Reference: PubChem BioAssay
